Screening results as filed in PubChem.
CHX counter: Cycloheximide Counterscreen for Small Molecule Inhibitors of Shiga Toxin. cell reporter, cycloheximide protein synthesis inhibition counterscreen. max response, %. 300,000 tested, 12% active. AID 2314, 2010; in the data active = max response mostly above about 13%, no sharp cut-off; inactive = mostly below about 14%; note: read at 38.3 µM for the half of the compounds with a filed dose; 0% is about no effect
Pf growth 96h: Primary qHTS for delayed death inhibitors of the malarial parasite plastid, 96 hour incubation. 320,000 tested, 6.9% active. Potency, µM (highest dose often 28.7 µM), inactives show top-dose activity change, negative = inhibition, actives largely listed as inhibitors. P. falciparum luciferase reporter growth, 96 h; active = well fitted inhibition curve with a large enough effect; inconclusive = small, poorly fitted or top-dose-only effect, or another doubt; inactive = no such curve, though single readings can be large or run the other way; note: potency is the fitted concentration of half-maximal effect; % is set by controls: 0 for no effect and ±100 for the full control effect
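Parasite growth measured via integrated firefly luciferase reporter in P. falciparum. Infected erythrocytes at 2% hematocrit, 0.05% parasitemia final were treated 96 hours at 37 C under 5% CO2, and luminescence was read.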
NS1 inh: qHTS Assay for Inhibitors of Influenza NS1 Protein Function; Potency, µM (titrated, usually from 46.1 µM), for the others: top-dose activity, positive = more growth; 270,000 tested, 0.4% active; AID 2326, 2010; note: potency is the fitted concentration of half-maximal effect; actives are rising curves; nearly all actives have a fitted effect of over 50% in size
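In this qHTS, NS1 from influenza A is expressed in budding yeast, where it slows growth. Cells are switched from glucose to 2% galactose medium (pH 6.0, -URA), treated with compound, and growth recovery is read at OD600.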
Shiga inhibitor: A qHTS for Small Molecule Inhibitors of Shiga Toxin; Vero cells, Shiga toxin protein synthesis inhibition reporter; inhibition, % at 38.7 µM; AID 2315, 2010; 290,000 tested, 9.2% active; in the data active = inhibition mostly above about 28%, no sharp cut-off; inactive = mostly below about 43%; note: 0% is about no effect
SARS PLP yeast: qHTS of Yeast-based Assay for SARS-CoV PLP; S. cerevisiae expressing SARS-CoV PLpro, growth rescue; Potency, µM (titrated, usually from 32.9 µM), inactives show at the top dose activity, positive = growth rescue, actives largely listed as activators; AID 485353, 2010; 330,000 tested, 0.19% active; note: potency is the fitted concentration of half-maximal effect; 0% is about no effect; nearly all actives have a fitted effect of over 55% in size
Pf growth 48h: Primary qHTS for delayed death inhibitors of the malarial parasite plastid, 48 hour incubation; P. falciparum luciferase growth in erythrocytes, 48 h; Potency, µM (doses to about 28.7 µM), inactives show at the top dose activity change, negative = inhibition, actives largely listed as inhibitors; AID 504832, 2011; 310,000 tested, 5.9% active; active = well fitted inhibition curve with a large enough effect; inconclusive = small, poorly fitted or top-dose-only effect, or another doubt; inactive = no such curve, though single readings can be large or run the other way; note: potency is the fitted concentration of half-maximal effect; % is set by controls: 0 for no effect and ±100 for the full control effect
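In quantitative HTS format, infected erythrocytes bearing luciferase-reporter parasites were treated for a single generation at 37 C. Luminescence after adding detection reagent served as the growth measure.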
Active calls of the source: *; u = inconclusive; x = no result shown; [ ] = another dose, or the depositor's remark. Sampled rows, rich in hits. Any-hit rate of the full collection: about 21%. Unless noted, calls come from the whole dose curve.

SMILES	CHX counter	Pf growth 96h	NS1 inh	Shiga inhibitor	SARS PLP yeast	Pf growth 48h
N=c1c2c(-c3ccccc3)c(-c3ccccc3)n(Cc3ccccc3)c2ncn1CCCn1ccnc1	-3	1.3µM*	12%	-11	4%	0.93µM*
CCN1C(=O)[C@@H]2Cc3c([nH]c4ccccc34)C(c3cc(OC)c(OC)c(OC)c3)N2C1=S (stereo not given in full)	-3	u	3%	-7	-1%	u
CCOc1ccc(CCNC(=O)COc2cccc(-n3cnnn3)c2)cc1OCC	x	u	x	x	-5%	7%
COC(=O)C1=C(c2cccc(OCc3ccccc3)c2)C[C@@H]2CC[C@H]1N2C(=O)NC1CCN(Cc2ccccc2)CC1	x	u	x	x	-1%	13µM*
CC(C)N(Cc1cc2ccccc2[nH]c1=O)C(=O)c1ccco1	5	-8%	x	-4	0%	48%
Cc1nc(CS(=O)(=O)c2ccccc2)cc(Sc2ccccc2Cl)n1	38*	14%	-3%	105*	-2%	0%
Cc1c(C(=O)c2ccccc2C(=O)O)sc2ccccc12	-1	0%	1%	-7	0%	-1%
COc1cccc(NC(=O)COc2nc3ccccc3nc2C)c1	-4	-16%	-16%	-1	6%	-10%
O=C(N/N=C/c1ccc2c(c1)OCO2)C(=O)Nc1ccccc1Cl	-2	-29%	14%	23	1%	73%
Cn1nnc(NC(=S)NC(=O)/C=C/c2ccco2)n1	2	4%	7%	-4	6%	35%
CCC(=O)NC(c1ccccc1Cl)c1c(O)ccc2ccccc12 (stereo not given)	-1	-20%	2%	-6	0%	10µM*
CCCOc1ccc(/C(O)=C2/C(=O)C(=O)N(c3ccccn3)C2c2ccc(OC)cc2)cc1C (stereo not given)	9	22%	u	7	3%	-5%
O=C1CN(C(=O)COC(=O)CNS(=O)(=O)/C=C/c2ccccc2)c2ccccc2N1	6	32%	2%	21	-4%	201%
Cn1ccnc1SCC(=O)c1ccc(OC(F)F)cc1	33*	99%	1%	78*	6%	118%
CC(=O)NC1(c2ccccc2)CCN(CC(=O)N2CCC(C)CC2)CC1	-2	34%	3%	-4	0%	6%
CSc1nsc(SCc2ccc(F)cc2)n1	13*	x	18%[9.22 µM]	8	-6%	12%
O=C(CNC(=O)c1cccs1)N/N=C/c1c(F)cccc1Cl	16*	3%	-3%	37*	21%	54%
CCCCSC1=NN1c1nc(N)nc(C)c1CC	8	8.3µM*	-5%	17	27%	x
O=C1C2C3C=CC(C2C(=O)N1CN1CCOCC1)C1C2C(=O)N(CN4CCOCC4)C(=O)C2C31 (stereo not given)	x	x	8%	x	x	x
O=C(NC1CCSc2ccccc21)c1ccc(Cl)c(S(=O)(=O)N2CCOCC2)c1 (stereo not given)	11	u	-7%	21	-1%	u
O=C(O)CCC(=O)N1CCN(c2ccccn2)CC1	-2	33%	5%	-11	2%	26%
Cc1ccc(NC(=O)c2ccc(N3CCCC3=O)cc2)cc1S(=O)(=O)N1CCCCC1	x	0.37µM*	x	x	0%	u
Cc1cccc(-n2ncc3c2CCCC3NC(=O)CCc2cccnc2)c1C (stereo not given)	1	-11%	-4%	10	0%	0%
CC(C)CN(C(=O)COC(=O)CN1C(=O)c2ccccc2C1=O)c1c(N)n(Cc2ccccc2)c(=O)[nH]c1=O	x	5%	x	x	4%	-16%
COc1ccc(NC(=O)CN2CCN(c3c(C)cc(C)cc3C)CC2)cc1	2	u	-50%	x	-1%	80%
SMILES	CHX counter	Pf growth 96h	NS1 inh	Shiga inhibitor	SARS PLP yeast	Pf growth 48h
COCCNC(=O)CSc1nc(N)c(NC(=O)c2ccccc2F)c(=O)[nH]1	-2	34%	12%	-14	-25%	11%
N#Cc1nc(-c2cccc(Cl)c2)oc1NCc1cccnc1	26	u	-17%	46*	0%	x
Brc1ccccc1C1CC(c2ccccc2)=Nc2ccccc2N1 (stereo not given)	97*	48%	-41%	91*	-50%	51%
O=S(=O)(c1ccc2c(c1)N(Cc1ccc(Cl)cc1)C1CCCN21)N1CCOCC1 (stereo not given)	-2	8.3µM*	-11%	-23	-2%	u
CCN(CC)S(=O)(=O)c1ccc(C(=O)Nc2cc(C)on2)cc1	9	7.4µM*	-3%	-4	0%	12µM*
CC(=O)Nc1cccc(N2C(=O)CC(N3CCC(C(=O)N4CCCCC4)CC3)C2=O)c1 (stereo not given)	1	x	0%	-10	0%	5%
CSc1nsc(SCC(=O)Nc2ccccc2C(N)=O)n1	11*	-2%	0%	38*	1%	-17%
CCN(c1ccccc1)S(=O)(=O)c1ccc(OC)c(NC(=O)CNCCc2ccccc2)c1	25*	u	9%	36	-1%	12µM*
O=C(CN1CCN(c2ccc(F)cc2)CC1)Nc1ccc(S(=O)(=O)N2CCOCC2)cc1	7	18%	4%	-2	1%	-13%
COc1ccc(C2(CNC(=O)/C=C/c3ccco3)CCCC2)cc1OC	-1	u	-6%	42	3%	6.6µM*
COc1ccc(-c2c(-c3ccc(OCC(=O)NN)cc3O)n[nH]c2C)cc1OC	-2	u	u	-4	7%	u
N#Cc1ccc[n+](CC(=O)c2ccc(Cl)cc2)c1	-3	7.4µM*	9%	14	-3%	-3%
O=S(=O)(c1ccccc1)N1CCN(S(=O)(=O)c2ccc(F)cc2)CC1	-1	10µM*	0%	x	5%	35%
CN(Cc1ccon1)Cc1cn(C)nc1-c1ccc(Oc2ccccc2)cc1	-2	-1%	-5%	-2	-2%	-17%
O=C1CC2(CCN(S(=O)(=O)c3ccccc3F)CC2)Oc2ccccc21	x	u	x	x	-3%	-10%
C=CCN(CC=C)CCOc1cc(C)ccc1[N+](=O)[O-]	18*	28%	x	40*	1%	20%[5.75 µM]
NS(=O)(=O)c1cccc(NC(=O)COC(=O)CCN2C(=O)c3ccccc3C2=O)c1	x	u	x	x	3%	-5%
CN(C)/C=N/c1ncn(-c2ncc(C(F)(F)F)cc2Cl)n1	20	445%	x	50*	-1%	250%
CCOC(=O)[C@H]1[C@H]2COc3ccccc3[C@@H]2N2C(=O)c3cc(Cl)ccc3NC(=O)[C@@]12C	x	12µM*	x	x	-2%	10µM*
Cc1ccc2nc(NC(=O)CCn3c(=O)sc4ccccc43)sc2c1	1	18%	4%	11	-20%	1%
CCCCn1c(N)c(N(CCOC)C(=O)c2ccco2)c(=O)[nH]c1=O	x	-1%	x	x	-2%	u
CCOc1cc(N2CCOCC2)c(OCC)cc1NC(=O)CSc1nnc(N)s1	x	x	x	x	2%	x
CCOC(=O)c1ccccc1NC(=O)CSc1nc(N)cc(N)n1	-3	12µM*	17%	-6	-21%	2%
